{
  "source": "the antibiotic and cytotoxicity screens of Wong et al. (2023)",
  "note": "In all, about 39,000 compounds went through this assay and about 500 (1.3%) were called active. The sample holds actives, similar compounds and a random draw of the others, so the mix is not that of the screen.",
  "data": [
    {"tested_on": "S. aureus RN4220", "assay": "growth inhibition call (relative growth <= 0.2)", "conditions": "50 µM", "values": [
      {"smiles": "COc1ccc([C@@H](NC(=O)C2CCN(CCOc3ccc(Cl)cc3Cl)CC2)c2ccccn2)cc1", "growth inhibition call": "inactive"},
      {"smiles": "CO[C@@H](CN(C)S(=O)(=O)c1cn(C)cn1)[C@@H](C)CN(C(=O)Nc1ccc(C(F)(F)F)cc1)[C@@H](C)CO", "growth inhibition call": "active"},
      {"smiles": "CCCN(CCC)[NH2+][O-]", "growth inhibition call": "inactive"},
      {"smiles": "CON=C(C(=O)NC1C(=O)N2C(C(=O)O)=C(C[N+]3(C)CCCC3)CSC12)c1csc(N)n1.[Cl-]", "note": "(stereo not drawn)", "growth inhibition call": "active"},
      {"smiles": "Cc1noc(C)c1S(=O)(=O)Nc1ccc2c(c1)C(=O)N([C@H](C)CO)C[C@H](C)[C@H](CN(C)S(=O)(=O)c1c(C)noc1C)O2", "growth inhibition call": "inactive"},
      {"smiles": "C[C@H](CO)N1C[C@H](C)[C@@H](CN(C)Cc2ccc(C(=O)Nc3ccccc3N)cc2)Oc2c(NC(=O)c3nc4ccccc4s3)cccc2C1=O", "growth inhibition call": "inactive"},
      {"smiles": "Cc1noc(C)c1S(=O)(=O)N(C)C[C@@H]1OCCCC[C@@H](C)Oc2ccc(NC(=O)Nc3ccc(C(F)(F)F)cc3)cc2C(=O)N([C@@H](C)CO)C[C@@H]1C", "growth inhibition call": "inactive"},
      {"smiles": "CN(C)CCCNC(=O)C[C@@H]1CC[C@@H]2[C@H](COc3ccc(NC(=O)c4cccc(F)c4)cc3C(=O)N2C)O1", "growth inhibition call": "inactive"},
      {"smiles": "C[C@@H]1CN([C@H](C)CO)C(=O)c2cccc(NC(=O)Nc3ccc(F)cc3)c2O[C@@H]1CN(C)C(=O)Nc1ccc(C(F)(F)F)cc1", "growth inhibition call": "inactive"},
      {"smiles": "N#C[C@@H]1N[C@@H](CO)[C@@H]1c1ccccc1", "growth inhibition call": "inactive"},
      {"smiles": "C[C@H]1CN([C@@H](C)CO)C(=O)c2cc(NC(=O)Nc3cccc4ccccc34)ccc2O[C@@H]1CN(C)Cc1ccc(-c2ccccc2)cc1", "growth inhibition call": "inactive"},
      {"smiles": "C[C@@H]1CN([C@@H](C)CO)C(=O)Cc2cc(NC(=O)CCN3CCOCC3)ccc2O[C@@H]1CN(C)S(=O)(=O)c1ccc(Cl)cc1", "growth inhibition call": "inactive"},
      {"smiles": "C[C@H]1CC/C=C\\[C@H]2O[C@@]34C=CCN(c5ccc6ccccc6c5)C(=O)[C@H]3N(CCCO)C(=O)[C@@H]4[C@@H]2C(=O)O1", "growth inhibition call": "inactive"},
      {"smiles": "Cc1onc(-c2ccccc2Cl)c1C(=O)NC1C(=O)N2C1SC(C)(C)C2C(=O)[O-].[Na+]", "note": "(stereo not drawn)", "growth inhibition call": "active"},
      {"smiles": "O=C(C[C@H]1CC[C@@H]2[C@H](COC[C@H](O)CN2C(=O)Nc2cccc(Cl)c2)O1)NCc1ccccc1F", "growth inhibition call": "inactive"},
      {"smiles": "CCCN(C)C[C@H]1OCCCC[C@@H](C)Oc2ccc(NC(=O)Nc3ccc(C(F)(F)F)cc3)cc2C(=O)N([C@H](C)CO)C[C@H]1C", "growth inhibition call": "inactive"},
      {"smiles": "CO[C@@H](CN(C)C(=O)C1CCOCC1)[C@@H](C)CN(C(=O)Nc1ccc(C(F)(F)F)cc1)[C@H](C)CO", "growth inhibition call": "active"},
      {"smiles": "CC(C)NC(=O)Nc1ccc2c(c1)CC(=O)N([C@@H](C)CO)C[C@@H](C)[C@@H](CN(C)S(=O)(=O)c1ccc(F)cc1)O2", "growth inhibition call": "inactive"},
      {"smiles": "C[C@@H]1CN([C@H](C)CO)C(=O)c2c(c3ccccc3n2C)-c2ccccc2CO[C@@H]1CN(C)Cc1ccccc1", "growth inhibition call": "inactive"},
      {"smiles": "Cc1ccc(Cl)c(Nc2ccccc2C(=O)[O-])c1Cl.[Na+]", "growth inhibition call": "inactive"},
      {"smiles": "C[C@H]1CN([C@@H](C)CO)S(=O)(=O)c2ccc(C#Cc3cccnc3)cc2O[C@H]1CN(C)C(=O)CN(C)C", "growth inhibition call": "inactive"},
      {"smiles": "C[C@@H]1CN([C@H](C)CO)C(=O)c2cccc(NC(=O)C3CC3)c2O[C@H]1CN(C)S(=O)(=O)c1ccc(F)cc1", "growth inhibition call": "inactive"},
      {"smiles": "CC(C)CC#Cc1ccc2c(c1)O[C@H](CN(C)C(=O)Cc1cccnc1)[C@@H](C)CN([C@H](C)CO)S2(=O)=O", "growth inhibition call": "inactive"},
      {"smiles": "C[C@H]1CN([C@@H](C)CO)C(=O)c2cccc(NC(=O)c3cnccn3)c2O[C@H]1CN(C)Cc1ccc(C(=O)O)cc1", "growth inhibition call": "inactive"},
      {"smiles": "CCS(=O)(=O)N1C[C@]2(CN(C2)S(=O)(=O)c2cn(cn2)C)c2c([nH]c3cc(ccc23)OC)[C@H]1CO", "growth inhibition call": "inactive"},
      {"smiles": "C[C@@H]1CN([C@@H](C)CO)S(=O)(=O)c2ccc(C#Cc3ccccc3)cc2O[C@H]1CN(C)C(=O)CN(C)C", "growth inhibition call": "inactive"},
      {"smiles": "Cc1noc(C)c1S(=O)(=O)Nc1ccc2c(c1)C(=O)N([C@@H](C)CO)C[C@H](C)[C@H](CN(C)Cc1ccccc1)OCCCC[C@@H](C)O2", "growth inhibition call": "inactive"},
      {"smiles": "Cc1cc2nc(C(=O)N[C@H]3CCN(C)C3)cc(-c3ccccc3Cl)c2c(C)c1-c1ccc(CO)cc1", "growth inhibition call": "active"},
      {"smiles": "COc1c(N2CC3CCCNC3C2)c(F)cc2c(=O)c(C(=O)O)cn(C3CC3)c12.Cl", "note": "(stereo not drawn)", "growth inhibition call": "active"},
      {"smiles": "C[C@@H]1CCCCO[C@@H](CN(C)Cc2ccc(C(=O)O)cc2)[C@@H](C)CN([C@H](C)CO)C(=O)c2cc(NS(=O)(=O)c3ccc(Cl)cc3)ccc2O1", "growth inhibition call": "inactive"},
      {"smiles": "C[C@@H]1CN([C@@H](C)CO)C(=O)c2cc(NC(=O)C3CCCCC3)ccc2O[C@@H](C)CCCCO[C@H]1CN(C)S(=O)(=O)c1ccc(Cl)cc1", "growth inhibition call": "inactive"},
      {"smiles": "O=C(O)c1ccc2ccccc2c1", "growth inhibition call": "inactive"},
      {"smiles": "CCCCc1oc2ccccc2c1C(=O)c1cc(I)c(OCCN(CC)CC)c(I)c1", "growth inhibition call": "inactive"},
      {"smiles": "C[C@@H]1CN([C@@H](C)CO)S(=O)(=O)c2ccc(C#CCN(C)C)cc2O[C@@H]1CN(C)C(=O)C1CCCCC1", "growth inhibition call": "inactive"},
      {"smiles": "C[C@H]1CN([C@@H](C)CO)C(=O)CCCn2cc(nn2)CO[C@H]1CN(C)S(=O)(=O)c1ccc(C#N)cc1", "growth inhibition call": "inactive"},
      {"smiles": "O=C(Nc1cc(Cl)cc(Cl)c1O)c1c(O)c(Cl)cc(Cl)c1Cl", "growth inhibition call": "active"},
      {"smiles": "COc1ccccc1CNC(=O)C[C@H]1C[C@H]2c3cc(NC(=O)NC4CCCC4)ccc3O[C@H]2[C@H](CO)O1", "growth inhibition call": "inactive"},
      {"smiles": "Cc1c2oc3c(C)ccc(C(=O)OC(C)C4NC(=O)C(C(C)C)N(C)C(=O)CN(C)C(=O)C5CCCN5C(=O)C(C(C)C)NC4=O)c3nc-2c(C(=O)OC(C)C2NC(=O)C(C(C)C)N(C)C(=O)CN(C)C(=O)C3CCCN3C(=O)C(C(C)C)NC2=O)c(N)c1=O", "note": "(stereo not drawn)", "growth inhibition call": "active"},
      {"smiles": "O=C(C[C@H]1C=C[C@H](NC(=O)c2cccc(F)c2)[C@@H](CO)O1)NCCN1CCCC1", "growth inhibition call": "inactive"},
      {"smiles": "CSc1cccc2sc(Nc3ccc(Cl)cc3)nc12", "growth inhibition call": "active"},
      {"smiles": "C[C@@H]1CCCCO[C@H](CN(C)S(=O)(=O)c2ccccc2)[C@H](C)CN([C@H](C)CO)C(=O)c2cc(NC(=O)Nc3ccc(C(F)(F)F)cc3)ccc2O1", "growth inhibition call": "inactive"},
      {"smiles": "CON=C(C(=O)N[C@@H]1C(=O)N2C(C(=O)O)=C(CSc3nc(=O)c(O)nn3C)CS[C@H]12)c1csc(N)n1", "growth inhibition call": "active"},
      {"smiles": "O=C([O-])CCC(=O)OCC(NC(=O)C(Cl)Cl)C(O)c1ccc([N+](=O)[O-])cc1.[Na+]", "note": "(stereo not drawn)", "growth inhibition call": "inactive"},
      {"smiles": "CC(=O)Oc1cc(-c2coc3cc(OC(C)=O)c(OC(C)=O)c(OC(C)=O)c3c2=O)cc(OC(C)=O)c1OC(C)=O", "growth inhibition call": "inactive"},
      {"smiles": "O=C(C[C@H]1CC[C@H]2[C@@H](COC[C@H](O)CN2C(=O)Nc2cccc(F)c2)O1)NCCCN1CCOCC1", "growth inhibition call": "inactive"},
      {"smiles": "O=C(/C=C/c1cccc(-c2cn(-c3cccc(C(=O)N4CCC5(CC4)C(=O)NCN5c4ccccc4)c3)nn2)c1)NO", "growth inhibition call": "inactive"},
      {"smiles": "C=C(NC(=O)C(=C)NC(=O)c1csc(C2=N[C@@H]3c4csc(n4)[C@@H]4NC(=O)c5csc(n5)[C@H](C(C)(O)[C@@H](C)O)NC(=O)[C@H]5CSC(=N5)/C(=C/C)NC(=O)[C@H]([C@@H](C)O)NC(=O)c5csc(n5)[C@]3(CC2)NC(=O)[C@@H](C)NC(=O)C(=C)NC(=O)[C@@H](C)NC(=O)[C@@H]([C@H](C)CC)N[C@H]2C=Cc3c([C@@H](C)O)cc(nc3[C@@H]2O)C(=O)O[C@H]4C)n1)C(N)=O", "note": "(stereo partly drawn)", "growth inhibition call": "inactive"},
      {"smiles": "CNC[C@@H]1OCCCC[C@H](C)Oc2ccc(NC(=O)Nc3ccc(C(F)(F)F)cc3)cc2C(=O)N([C@H](C)CO)C[C@@H]1C", "growth inhibition call": "inactive"}
    ]}
  ]
}
